HEK cytotox: Cytotoxic Profiling in HEK 293 Cell Line of Diverse Libraries Using Quantitative High-Throughput Screening; AID 1345083, 2018; hit rate 6.6% among 94,000; HEK 293 viability, ATP luminescence (CellTiter-Glo), 48-72 h; Potency, µM (highest dose often 115 µM), without a hit: at the top dose activity change, negative = cytotoxicity, hits mostly inhibitors; further: on the % scale 0 is the no-effect control and ±100 the full control effect; nearly all actives have a fitted effect of over 60% in size
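Cytotoxicity was scored by loss of ATP-coupled luminescence (CellTiter-Glo) in HEK 293 cells. Compound treatment ran 48 or 72 hr at 37 degree Celsius, 5% CO2, 95% humidity.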
NIH3T3 tox: Cytotoxic Profiling in NIH 3T3 Cell Line of Diverse Libraries Using Quantitative High-Throughput Screening; NIH 3T3 viability, CellTiter-Glo ATP luminescence, 48-72 h; Potency, µM (doses to about 96.7 µM), for the others: at the top dose activity change, negative = cytotoxicity, actives largely listed as inhibitors; hit rate 4.3% among 94,000; AID 1345082, 2018; further: on the % scale 0 is the no-effect control and ±100 the full control effect; nearly all actives have a fitted effect of over 55% in size
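Cytotoxicity is measured as loss of cellular ATP: NIH 3T3 cells (400/well) are exposed to compound for 48 or 72 hr at 37 °C, then CellTiter-Glo luminescence is imaged after 10 min at room temperature.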
Luciferase inh: Firefly luciferase inhibition profiling of diverse chemical library using quantitative high-throughput screening. Luciferin 4-monooxygenase (Photinus pyralis), P08659. purified P. pyralis luciferase, luminescence, biochemical. Potency, µM (highest dose often 115 µM), hits mostly inhibitors. hit rate 2.5% among 76,000. AID 1347043, 2019; further: on the % scale 0 is the no-effect control and ±100 the full control effect; nearly all actives have a fitted effect of over 65% in size
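Inhibitors were tested against purified firefly luciferase in a biochemical, low-substrate format (both substrates at 10uM) and luminescence measured with a CCD imager.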
hNpr1 antagonist: Natriuretic polypeptide receptor (hNpr1) antagonism - Primary qHTS; hit rate 1.6% among 76,000; Potency, µM (highest dose often 46.3 µM), inactives show at the top dose activity change, negative = inhibition, usual class: inhibitors; HEK293 hNpr1 GloSensor cGMP, ANP-stimulated luminescence; Atrial natriuretic peptide receptor 1 (Homo sapiens), P16066; calls by dose curve; further: on the % scale 0 is the no-effect control and ±100 the full control effect; nearly all actives have a fitted effect of over 60% in size
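Compound pre-incubated 30 min at room temperature on GloSensor-loaded HEK293 cells stably carrying hNpr1 and the pGS-40F cGMP biosensor. Stimulation uses hNppA at 0.1 nM final; luminescence is taken at baseline and 20 min post-agonist.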
NPR1 antag cnf: Natriuretic polypeptide receptor (hNpr1) antagonism - Confirmation. shares compounds with hNpr1 antagonist. Potency, µM (top dose mostly 57.6 µM), inactives show top-dose activity change, negative = inhibition, actives largely listed as inhibitors. hit rate 76% among 1,400. HEK293 hNpr1 cGMP GloSensor luminescence, ANP-stimulated. AID 1347044, 2019; calls by dose curve; further: nearly all actives have a fitted effect of over 70% in size
Npr2 selectivity: Natriuretic polypeptide receptor (hNpr2) antagonism - Subtype selectivity assay | Potency, µM (highest dose often 57.6 µM), without a hit: at the highest dose activity change, negative = inhibition, actives largely listed as inhibitors | hit rate 67% among 1,400 | AID 1347046, 2019 | shares compounds with hNpr1 antagonist | HEK293 hNpr2 GloSensor cGMP luminescence, CNP-stimulated; calls by dose curve; further: nearly all actives have a fitted effect of over 70% in size
Target sequence (P20594 whole entry, looked up): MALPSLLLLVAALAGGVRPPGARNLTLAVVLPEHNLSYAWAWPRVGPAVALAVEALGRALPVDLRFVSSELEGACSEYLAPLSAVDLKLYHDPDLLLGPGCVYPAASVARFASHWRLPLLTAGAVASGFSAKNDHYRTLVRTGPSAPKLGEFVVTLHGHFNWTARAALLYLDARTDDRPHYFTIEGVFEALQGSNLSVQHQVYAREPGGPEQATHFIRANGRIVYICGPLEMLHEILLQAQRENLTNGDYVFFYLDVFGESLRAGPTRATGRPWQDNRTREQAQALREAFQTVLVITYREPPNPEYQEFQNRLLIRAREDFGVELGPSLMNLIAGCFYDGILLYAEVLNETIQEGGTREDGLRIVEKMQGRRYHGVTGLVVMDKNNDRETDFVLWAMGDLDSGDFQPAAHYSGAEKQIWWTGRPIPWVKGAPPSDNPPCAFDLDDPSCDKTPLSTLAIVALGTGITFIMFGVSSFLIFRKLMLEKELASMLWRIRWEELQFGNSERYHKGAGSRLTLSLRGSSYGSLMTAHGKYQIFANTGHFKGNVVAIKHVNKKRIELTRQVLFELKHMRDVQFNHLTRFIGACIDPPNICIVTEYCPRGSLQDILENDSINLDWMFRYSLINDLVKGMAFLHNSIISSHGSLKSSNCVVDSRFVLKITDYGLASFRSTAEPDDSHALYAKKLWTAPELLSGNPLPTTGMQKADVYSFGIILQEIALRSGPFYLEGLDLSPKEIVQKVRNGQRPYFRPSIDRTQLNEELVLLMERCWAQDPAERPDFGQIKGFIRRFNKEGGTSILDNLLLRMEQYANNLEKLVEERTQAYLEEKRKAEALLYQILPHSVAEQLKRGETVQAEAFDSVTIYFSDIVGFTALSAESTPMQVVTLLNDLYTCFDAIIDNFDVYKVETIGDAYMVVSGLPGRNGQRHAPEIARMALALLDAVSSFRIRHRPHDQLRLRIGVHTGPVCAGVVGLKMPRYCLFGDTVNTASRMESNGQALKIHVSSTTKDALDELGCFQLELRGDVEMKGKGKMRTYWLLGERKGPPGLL
FLuc counter: Natriuretic polypeptide receptor (hNpr1) antagonism - Confirmation firefly luciferase (FLuc) inhibition counterscreen; shares compounds with hNpr1 antagonist; Potency, µM (top dose mostly 57.6 µM), for inactives: top-dose activity change, negative = inhibition, hits mostly inhibitors; hit rate 0.7% among 1,400; AID 1347047, 2019; purified FLuc enzyme, luminescence, Km substrate; further: 0% is about no effect
GloSensor cGMP: Natriuretic polypeptide receptor (hNpr1) antagonism - Counterscreen GloSensor control cell line; shares compounds with hNpr1 antagonist; HEK293 GloSensor cGMP, SNP-stimulated, luminescence; Potency, µM (highest dose often 57.6 µM), without a hit: at the highest dose activity change, negative = inhibition, actives largely listed as inhibitors; hit rate 69% among 1,400; calls by dose curve; further: on the % scale 0 is the no-effect control and ±100 the full control effect; nearly all actives have a fitted effect of over 70% in size
The depositor's hits bear a star; i = inactive; ? = inconclusive; · = not tested or not shown; [ ] = dose if it differs, or a comment. Hits are enriched below; roughly 11% of the tested compounds scored in any of these assays. Unless noted, the call rests on the fitted dose curve; in most records, active means well fitted curve in the direction sought with a large enough effect; inconclusive means small, poorly fitted or top-dose-only effect, or another doubt; inactive means no such curve, though single readings can be large; an effect the other way counts as inactive or inconclusive. Potency means the concentration at half of the fitted maximal effect.

SMILES	HEK cytotox	NIH3T3 tox	Luciferase inh	hNpr1 antagonist	NPR1 antag cnf	Npr2 selectivity	FLuc counter	GloSensor cGMP
FC(F)(F)Oc1ccc(CN2CCC3(CC2)CC(c2cccc(C(F)(F)F)c2)=NO3)cc1	?	-29.9%	i	-13.6%	·	·	·	·
COc1ccc(-c2cn3cc(C(=O)NCc4ccccc4)nc3s2)cc1	-19.6%	-10.0%	·	·	·	·	·	·
CC(C)(C)C(=O)NC[C@H]1O[C@H](Cc2cc(-c3ccc(F)cc3)on2)CC[C@@H]1O	?	-10.5%[174 µM]	i	?	?	?	19.8µM*	?
O=C(NCc1cc(F)ccc1F)c1csc(N2CCN(c3ccccc3F)CC2)n1	?	?	i	?	27.3µM*	?	1.5%	?
O=C(CN1CCCc2nc(-c3ccccc3)ncc2C1=O)NCCc1c[nH]c2ccccc12	?	?	i	10µM*	27.3µM*	?	-9.7%	21.7µM*
O=C(Cc1cccc(F)c1)N1CCC2(CC1)NC(=O)N(Cc1ccccc1Cl)C2=O	?	?	i	?	?	-25.8%	2.6%	-23.6%
O=C1NC2(CCN(C(=O)c3ccccn3)CC2)COc2ccccc21	-14.6%[172 µM]	2.6%[138 µM]	i	?	?	25µM*	-14.4%[86.2 µM]	11.9%[86.2 µM]
Cc1cnc(C(=O)N2CCCC2c2nc(CCOCC3CCCC3)no2)cn1 (stereo not given)	-13.4%	-13.6%	i	?	-22.5%	-17.4%	-1.7%	-1.8%
CN1Cc2ccc(Nc3ccccc3)nc2C(C)(C(=O)NCCc2ccccn2)C1 (stereo not given)	?	?	i	-10.0%[70.6 µM]	·	·	·	·
O=C(Nc1cccc(F)c1)c1cnc(-c2ccc(F)cc2)nc1-c1ccncc1	44.7µM*	?	i	?	?	?	14.8%	?
CC(=O)NC1CCCN(c2ccc3nnc(C4CC4)n3n2)C1 (stereo not given)	-11.0%[172 µM]	-21.0%[138 µM]	·	·	·	·	·	·
O=C(C1CC1)N1CCCN(c2ccc3nnc(-c4ccccc4)n3n2)CC1	i	-7.8%	·	·	·	·	·	·
COc1ccc(-c2cc3c(=O)n(CCNC(=O)c4ccc(F)cc4)ccn3n2)cc1	?	-10.7%	?	-8.9%	·	·	·	·
C[S+](=O)([O-])N1CCN(Cc2ccccc2-c2cccnc2)CC1	?	-32.3%[138 µM]	·	·	·	·	·	·
CSc1ccc(-c2cccc(C(=O)NCC(=O)NC3CCCC3)c2)cc1	?	-39.1%	·	·	·	·	·	·
CCOC(=O)C1(Cc2ccc(Cl)cc2)CCN(Cc2ccc(OC)cc2O)CC1	?	?	i	?	·	·	·	·
Cc1ccccc1-c1cnc2[nH]cc(CC(=O)N3CCOCC3)c2c1	112µM*	-55.5%[138 µM]	i	2.82µM*	2.8µM*	4.44µM*	-0.7%[86.2 µM]	2.22µM*
Cc1ccc(-c2cc(N3CCCN(C(=O)C(C)Oc4ccccc4)CC3)n[nH]2)cc1C (stereo not given)	?	?	i	-18.9%	·	·	·	·
